In ChEMBL document CHEMBL2218924, “A broad activity screen in support of a chemogenomic map for kinase signalling research and drug discovery” (Biochem J, 2013) one finds residual activity data, which are given here for one compound.

Experiment [1] deals with Tyrosine-protein kinase SYK (Homo sapiens) (UniProt P43405). Conditions: at 10 µM.
The target in experiment [2] is T1, Mitogen-activated protein kinase kinase kinase 7 (Homo sapiens) (UniProt O43318).
T1 sequence (whole entry): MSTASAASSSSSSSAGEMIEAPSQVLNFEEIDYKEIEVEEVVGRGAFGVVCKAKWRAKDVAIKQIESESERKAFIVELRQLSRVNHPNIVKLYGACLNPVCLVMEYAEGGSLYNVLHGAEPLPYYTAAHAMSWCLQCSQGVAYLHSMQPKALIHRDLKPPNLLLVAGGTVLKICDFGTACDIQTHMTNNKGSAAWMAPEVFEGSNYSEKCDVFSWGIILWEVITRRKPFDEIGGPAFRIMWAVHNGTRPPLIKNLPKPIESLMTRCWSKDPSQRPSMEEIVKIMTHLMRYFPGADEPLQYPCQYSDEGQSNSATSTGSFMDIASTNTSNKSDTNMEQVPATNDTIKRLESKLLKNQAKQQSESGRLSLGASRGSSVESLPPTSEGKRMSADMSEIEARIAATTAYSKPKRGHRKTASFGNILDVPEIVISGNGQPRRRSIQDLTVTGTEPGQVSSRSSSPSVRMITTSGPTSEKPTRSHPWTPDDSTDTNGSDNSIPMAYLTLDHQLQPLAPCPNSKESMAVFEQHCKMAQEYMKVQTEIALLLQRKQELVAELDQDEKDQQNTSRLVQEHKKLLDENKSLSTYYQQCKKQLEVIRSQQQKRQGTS
To be noted: at 1 µM.

For experiment [3], the target named is T1, Mitogen-activated protein kinase kinase kinase 7 (Homo sapiens). Conditions: at 10 µM.
In experiment [4] the target is T2, Serine/threonine-protein kinase TAO1 (Homo sapiens) (UniProt Q7L7X3).
T2 sequence (whole entry): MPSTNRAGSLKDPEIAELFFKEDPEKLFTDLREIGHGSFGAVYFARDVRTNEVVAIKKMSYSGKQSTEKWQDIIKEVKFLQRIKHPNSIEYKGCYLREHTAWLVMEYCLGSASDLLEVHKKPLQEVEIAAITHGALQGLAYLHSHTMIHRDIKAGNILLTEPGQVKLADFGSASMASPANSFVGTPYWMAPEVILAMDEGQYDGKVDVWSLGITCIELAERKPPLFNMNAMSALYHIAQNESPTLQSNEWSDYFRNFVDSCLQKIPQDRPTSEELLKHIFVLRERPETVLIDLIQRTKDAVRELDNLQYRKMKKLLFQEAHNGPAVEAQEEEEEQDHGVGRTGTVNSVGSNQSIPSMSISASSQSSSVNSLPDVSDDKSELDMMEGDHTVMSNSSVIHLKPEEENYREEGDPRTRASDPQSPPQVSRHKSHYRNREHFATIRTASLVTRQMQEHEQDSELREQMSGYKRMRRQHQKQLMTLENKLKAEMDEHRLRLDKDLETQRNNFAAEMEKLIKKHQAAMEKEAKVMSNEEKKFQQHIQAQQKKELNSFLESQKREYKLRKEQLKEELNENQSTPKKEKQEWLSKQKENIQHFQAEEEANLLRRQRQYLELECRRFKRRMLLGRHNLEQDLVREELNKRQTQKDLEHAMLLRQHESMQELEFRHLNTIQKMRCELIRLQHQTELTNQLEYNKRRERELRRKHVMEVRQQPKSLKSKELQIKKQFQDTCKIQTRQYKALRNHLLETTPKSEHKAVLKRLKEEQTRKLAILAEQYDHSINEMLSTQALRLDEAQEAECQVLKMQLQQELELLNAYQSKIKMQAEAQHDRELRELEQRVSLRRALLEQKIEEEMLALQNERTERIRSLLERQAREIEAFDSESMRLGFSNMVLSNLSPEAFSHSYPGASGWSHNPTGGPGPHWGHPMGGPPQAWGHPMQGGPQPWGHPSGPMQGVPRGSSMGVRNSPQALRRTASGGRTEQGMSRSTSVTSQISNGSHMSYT
To be noted: at 1 µM.

The target of experiment [5] is T2, Serine/threonine-protein kinase TAO1 (Homo sapiens). To be noted: at 10 µM.
The target in experiment [6] is T3, Serine/threonine-protein kinase TAO2 (Homo sapiens) (UniProt Q9UL54).
T3 sequence (whole entry): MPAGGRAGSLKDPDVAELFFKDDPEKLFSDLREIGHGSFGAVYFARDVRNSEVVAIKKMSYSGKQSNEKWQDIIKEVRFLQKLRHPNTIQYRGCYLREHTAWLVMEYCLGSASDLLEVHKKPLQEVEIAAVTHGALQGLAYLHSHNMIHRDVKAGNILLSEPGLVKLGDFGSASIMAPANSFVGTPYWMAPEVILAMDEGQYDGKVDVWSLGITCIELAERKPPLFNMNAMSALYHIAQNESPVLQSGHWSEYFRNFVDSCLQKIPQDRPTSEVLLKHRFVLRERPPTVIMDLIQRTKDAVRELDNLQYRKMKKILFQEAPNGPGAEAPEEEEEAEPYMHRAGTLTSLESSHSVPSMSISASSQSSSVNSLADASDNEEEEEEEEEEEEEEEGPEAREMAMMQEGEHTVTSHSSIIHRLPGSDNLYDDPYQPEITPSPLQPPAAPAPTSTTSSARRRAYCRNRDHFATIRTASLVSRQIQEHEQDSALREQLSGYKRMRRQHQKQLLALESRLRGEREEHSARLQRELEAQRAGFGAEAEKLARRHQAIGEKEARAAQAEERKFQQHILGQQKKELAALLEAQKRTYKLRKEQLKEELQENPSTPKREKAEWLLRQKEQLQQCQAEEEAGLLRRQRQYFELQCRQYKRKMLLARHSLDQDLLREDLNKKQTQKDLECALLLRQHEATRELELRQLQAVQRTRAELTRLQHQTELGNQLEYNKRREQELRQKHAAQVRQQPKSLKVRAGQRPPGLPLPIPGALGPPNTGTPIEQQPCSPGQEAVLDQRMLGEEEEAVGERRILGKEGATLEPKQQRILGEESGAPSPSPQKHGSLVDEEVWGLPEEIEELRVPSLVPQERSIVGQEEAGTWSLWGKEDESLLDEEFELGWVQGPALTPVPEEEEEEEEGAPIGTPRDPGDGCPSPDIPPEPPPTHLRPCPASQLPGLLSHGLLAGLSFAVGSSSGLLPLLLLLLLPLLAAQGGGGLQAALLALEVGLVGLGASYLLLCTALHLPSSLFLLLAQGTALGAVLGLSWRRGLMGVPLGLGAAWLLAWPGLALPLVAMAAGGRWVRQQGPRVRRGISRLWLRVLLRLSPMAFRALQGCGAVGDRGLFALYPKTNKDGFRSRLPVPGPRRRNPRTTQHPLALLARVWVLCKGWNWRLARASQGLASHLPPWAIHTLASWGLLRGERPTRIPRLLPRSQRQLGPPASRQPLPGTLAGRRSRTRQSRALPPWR
Conditions: at 1 µM.

The target in experiment [7] is T3, Serine/threonine-protein kinase TAO2 (Homo sapiens). Conditions: at 10 µM.
The target of experiment [8] is T4, Serine/threonine-protein kinase TAO3 (Homo sapiens) (UniProt Q9H2K8).
T4 sequence (whole entry): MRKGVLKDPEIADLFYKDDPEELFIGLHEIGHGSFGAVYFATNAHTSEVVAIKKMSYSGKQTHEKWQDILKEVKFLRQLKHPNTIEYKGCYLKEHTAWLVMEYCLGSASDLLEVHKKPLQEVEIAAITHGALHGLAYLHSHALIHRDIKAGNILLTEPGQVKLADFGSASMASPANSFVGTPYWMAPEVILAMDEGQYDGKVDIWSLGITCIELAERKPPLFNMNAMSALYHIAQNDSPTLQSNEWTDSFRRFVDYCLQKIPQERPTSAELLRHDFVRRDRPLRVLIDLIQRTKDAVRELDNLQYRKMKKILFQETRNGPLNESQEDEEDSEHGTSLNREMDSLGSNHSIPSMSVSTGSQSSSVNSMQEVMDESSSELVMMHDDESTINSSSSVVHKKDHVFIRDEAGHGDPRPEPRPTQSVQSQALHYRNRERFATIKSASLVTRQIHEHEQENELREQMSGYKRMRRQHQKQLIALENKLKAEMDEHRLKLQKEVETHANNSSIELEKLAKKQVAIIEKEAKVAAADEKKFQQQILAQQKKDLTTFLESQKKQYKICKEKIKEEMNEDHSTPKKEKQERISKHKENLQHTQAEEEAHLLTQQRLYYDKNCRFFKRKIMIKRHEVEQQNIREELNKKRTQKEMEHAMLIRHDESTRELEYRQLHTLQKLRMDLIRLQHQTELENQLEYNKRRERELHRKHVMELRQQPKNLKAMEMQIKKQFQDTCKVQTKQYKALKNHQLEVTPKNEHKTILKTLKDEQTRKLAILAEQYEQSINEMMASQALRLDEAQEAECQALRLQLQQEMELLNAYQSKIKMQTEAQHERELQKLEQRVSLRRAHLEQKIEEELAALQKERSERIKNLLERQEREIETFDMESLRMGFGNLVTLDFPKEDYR
To be noted: at 1 µM.

The target in experiment [9] is T4, Serine/threonine-protein kinase TAO3 (Homo sapiens). Conditions: at 10 µM.
The target in experiment [10] is T5, Serine/threonine-protein kinase TBK1 (Homo sapiens) (UniProt Q9UHD2).
T5 sequence (whole entry): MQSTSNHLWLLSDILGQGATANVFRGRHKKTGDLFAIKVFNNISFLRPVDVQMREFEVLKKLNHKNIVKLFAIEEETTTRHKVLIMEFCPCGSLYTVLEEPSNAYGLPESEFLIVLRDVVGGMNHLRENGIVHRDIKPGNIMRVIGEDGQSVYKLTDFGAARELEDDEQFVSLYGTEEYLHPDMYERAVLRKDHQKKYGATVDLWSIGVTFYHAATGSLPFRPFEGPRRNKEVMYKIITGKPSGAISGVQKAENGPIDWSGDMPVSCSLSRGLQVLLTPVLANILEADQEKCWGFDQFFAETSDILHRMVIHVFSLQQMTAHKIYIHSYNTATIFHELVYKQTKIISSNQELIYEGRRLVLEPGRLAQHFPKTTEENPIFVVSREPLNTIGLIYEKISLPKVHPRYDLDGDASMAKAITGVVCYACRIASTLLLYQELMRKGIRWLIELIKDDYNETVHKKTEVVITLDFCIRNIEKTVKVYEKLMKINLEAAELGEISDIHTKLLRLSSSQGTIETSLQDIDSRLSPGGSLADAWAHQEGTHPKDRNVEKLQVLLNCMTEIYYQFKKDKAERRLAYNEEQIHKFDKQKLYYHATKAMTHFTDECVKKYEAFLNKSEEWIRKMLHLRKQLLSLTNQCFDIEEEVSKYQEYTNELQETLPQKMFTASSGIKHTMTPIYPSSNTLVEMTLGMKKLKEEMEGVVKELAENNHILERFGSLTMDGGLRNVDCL
Conditions: at 1 µM.

With `CC(C)n1cnc2/c(=N/c3cccc(Cl)c3)nc(NCCO)[nH]c21`, the residual activity in [1] came out at 56%; in [2], 77%; in experiment [3], 24%; in experiment [4], 87%; in [5], 59%; in experiment [6], 70%. In addition, the residual activity in experiment [7] is 63%; in [8], 93%; in experiment [9] it was 54%; in experiment [10], 57%.
